Shown are actives, neighbours in structure and some others; about 2% of the full set was active somewhere.
IL-2 act: IL-2 activation. IL-2 activation reporter assay, cell-based qHTS; stimulated with anti-CD3/CD4/CD28 beads; in transgenic mouse T cells. activation, % (series mostly up to about 46 µM). hit rate 0.065% among 360,000; in the data active = activation above about 50%; inconclusive = mostly about 30% to 49%
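Screening format: compound pinned onto unstimulated transgenic mouse T cells, 60 min incubation, then anti-CD3/anti-CD4/anti-CD28 bead stimulation for 18 hours at 37 degrees C, followed by EGFP and DsRed detection.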
NPSR antag: antagonists of human neuropeptide S receptor cAMP signaling | CHO-NPSR cells, cAMP TR-FRET, antagonist mode | Potency, µM (titrated, usually from 38.3 µM), most hits filed as inhibitors | hit rate 1% among 220,000 | AID 1461; note: nearly all actives have a fitted effect of over 50% in size
Target sequence (Q6W5P4 whole entry, looked up): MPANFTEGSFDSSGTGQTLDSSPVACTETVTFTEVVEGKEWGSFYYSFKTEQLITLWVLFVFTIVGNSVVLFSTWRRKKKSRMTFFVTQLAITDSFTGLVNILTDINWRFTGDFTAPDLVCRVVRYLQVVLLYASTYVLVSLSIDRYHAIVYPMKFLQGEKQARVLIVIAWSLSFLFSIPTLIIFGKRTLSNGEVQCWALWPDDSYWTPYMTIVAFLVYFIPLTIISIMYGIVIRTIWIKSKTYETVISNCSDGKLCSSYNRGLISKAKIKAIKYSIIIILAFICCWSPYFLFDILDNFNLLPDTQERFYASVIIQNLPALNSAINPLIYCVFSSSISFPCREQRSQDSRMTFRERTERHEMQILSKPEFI
ClpP mod: qHTS Assay for Activators of ClpP; Potency, µM (highest dose often 57.5 µM); hit rate 1.9% among 340,000; ATP-dependent Clp protease proteolytic subunit (Bacillus subtilis (strain 168)), P80244; purified B. subtilis ClpP, FRET peptide cleavage, 20 min; active = well fitted falling curve with a large enough effect; inconclusive = small, poorly fitted or top-dose-only effect; inactive = no such curve, though single readings can be large or run the other way; note: the source files actives as falling curves though it sought activators and does not explain the sign; nearly all actives have a fitted effect of over 65% in size
Target sequence (P80244 whole entry, looked up): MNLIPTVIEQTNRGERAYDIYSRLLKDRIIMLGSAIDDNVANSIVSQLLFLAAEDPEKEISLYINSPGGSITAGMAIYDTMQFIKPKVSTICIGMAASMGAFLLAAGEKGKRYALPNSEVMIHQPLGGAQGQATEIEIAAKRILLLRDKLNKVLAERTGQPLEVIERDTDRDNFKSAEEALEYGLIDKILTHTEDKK
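Purified B. subtilis ClpP, 10 microg/mL final in Tris/HCl pH8 with KCl, BSA, glycerol and Tween-20, cleaved an Abz/nitrotyrosine-quenched decapeptide. Fluorescence (ex 320, em 430) was read at 0 and 20 min at room temperature. Delta was normalized to 5.8 microM ADEP and DMSO/no-enzyme controls.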
PKM2 activator: PKM2 (human) enzyme activation. purified PKM2, Kinase-Glo ATP luminescence, activation; response scale: 0% is enzyme alone, no compound. Potency, µM (titrated, usually from 57.5 µM), hits mostly activators. hit rate 0.34% among 260,000. AID 1631; note: nearly all actives have a fitted effect of over 55% in size
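ATP formation by purified human PK-M2, quantified via coupled luciferase luminescence after 1 h at room temperature with 0.1 mM ADP and 0.5 mM PEP final.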
Large screens that a line does not name were inactive. Unless noted, calls come from the whole dose curve; as a rule, active = well fitted curve in the direction sought with a large enough effect; inconclusive = small, poorly fitted or top-dose-only effect, or another doubt; inactive = no such curve, though single readings can be large; an effect the other way counts as inactive or inconclusive.

CC(C)n1cc(-c2ccc(Cl)cc2)cc(C#N)c1=O	ClpP mod 32µM
CCC(C)C(NC(N)=O)C(=O)Nc1ccc(C)c(Cl)c1 (stereo unspecified)	ClpP mod 28µM
CCOC(=O)N1CCN(S(=O)(=O)c2ccc(C)c(C(=O)NC3CCCCC3)c2)CC1	none (no result: NPSR antag)
COc1ccccc1C(=O)Nc1ccc(Oc2ncnc3sc(-c4ccccc4)cc23)cc1	ClpP mod 10µM
CCC(Sc1nc(-c2ccccc2F)nc2c1Cc1c(CO)cnc(C)c1O2)C(=O)Nc1cc(C)ccc1C (stereo unspecified)	none (no result: IL-2 act, NPSR antag, PKM2 activator)
COc1ccc2oc(C(=O)OCC(=O)N3CC(C)CC(C)C3)c(C)c2c1 (stereo unspecified)	ClpP mod 14µM (no result: NPSR antag, PKM2 activator)
Cc1csc(NC(=O)CSc2nnc(-c3ccc(S(=O)(=O)N4CCCC4)cc3)o2)n1	ClpP mod 28µM, PKM2 activator inconclusive
N#Cc1nc(Cc2ccccc2)oc1NCc1cccnc1	ClpP mod 28µM
COc1cccc(/C=N/n2c(N)c(S(=O)(=O)c3cccs3)c3nc4ccccc4nc32)c1	ClpP mod 2.82µM
CCOC(=O)c1cc2c3ccccc3n(CC)c2nc1N	ClpP mod 16µM
O=C(Cc1cccc([N+](=O)[O-])c1)Nc1cccc(C(=O)N2CCCC2)c1	none (no result: NPSR antag, PKM2 activator)
COc1ccccc1N1CCN(Cc2ccc(O)c3ncccc23)CC1	NPSR antag 3.98µM
O=C(O)c1ccccc1C1=Nc2ccc(O)cc2Oc2cc(O)ccc21	ClpP mod 14µM
Cc1cc(F)ccc1S(=O)(=O)Nc1ccccc1C(=O)Nc1ccccc1-c1nc2ccccc2[nH]1	NPSR antag inconclusive, ClpP mod 31.6µM
O=C(NC1CCS(=O)(=O)C1)c1ccc(-c2ccc(Br)cc2)o1 (stereo unspecified)	ClpP mod 15.8µM
CNC(=S)Nc1ccc(-c2nc3ccc(C)cc3s2)cc1	none (no result: ClpP mod)
CC(=O)Nc1ccc(S(=O)(=O)NCCc2cc3c(C)ccc(C)c3[nH]c2=O)cc1	none
Cc1ccc(S(=O)(=O)N2CCN(C(=O)CCn3nc(C)c(C)c3C)CC2)cc1C	PKM2 activator 7.9µM (no result: NPSR antag, ClpP mod)
CSc1nc2nccc(-c3ccc(Oc4ccccc4)cc3)n2n1	NPSR antag inconclusive, ClpP mod 28.2µM
CC(NC(=O)c1ccc2c(c1)CCN2S(=O)(=O)c1ccc(Cl)cc1)c1ccccc1 (stereo unspecified)	none (no result: IL-2 act, NPSR antag, PKM2 activator)
COc1ccc2[nH]c(=O)c(C(c3nnnn3CC3CCCO3)N3CCCCC3)cc2c1 (stereo unspecified)	none (no result: ClpP mod)
CC(=O)N(CCc1ccccc1C)Cc1cc2cc3c(cc2[nH]c1=O)OCO3	ClpP mod 28.2µM
COc1cc(OC)cc(C(=O)Nc2ccc(-c3nc4ccccc4o3)cc2)c1	none
COc1ccc(CN2C(=O)C(CC(=O)NCCCCc3ccccc3)CC(C(=O)N3CCCCCC3)=C2C)cc1 (stereo unspecified)	none (no result: NPSR antag, PKM2 activator)
Cc1ccc2nc(-c3ccc(NC(=O)COC(=O)c4cncc(Br)c4)cc3)sc2c1	none (no result: ClpP mod)
Cn1c(=N)n(CC(O)c2cccc3ccccc23)c2ccccc21 (stereo unspecified)	ClpP mod 8.9µM
CNC(=O)COc1ccccc1C(=O)Nc1ccc2c(c1)oc1ccccc12	ClpP mod 4µM
O=C(CN1c2ccccc2Sc2ccccc21)NNC(=S)Nc1ccc(Cl)cc1	ClpP mod 25µM
COc1ccc(-c2nc(CCNC(=O)Cc3ccc(F)cc3)cs2)cc1	ClpP mod 22µM (no result: IL-2 act, NPSR antag, PKM2 activator)
COc1ccc2oc(-c3ccco3)cc(=O)c2c1	none
CCc1nc2c(OCC=C(C)C)cccn2c1N(C)C(=O)c1ccccc1F	none (no result: NPSR antag, PKM2 activator)
c1ccc(-c2cc3c(-n4cccc4)ncnc3o2)cc1	ClpP mod 28.2µM
CC(OC(=O)c1cccc(S(=O)(=O)N2CCCCC2)c1)C(=O)NCC1CCCCC1 (stereo unspecified)	none (no result: NPSR antag, ClpP mod, PKM2 activator)
COCCCn1cnc2c(c1=O)c1nc3ccccc3nc1n2-c1ccc(C)cc1	none
Cc1ccc(S(=O)(=O)Nc2cccc(/C=C/C(=O)O)c2)cc1	none
CCNS(=O)(=O)c1ccc(CCC(=O)NCc2cccnc2)cc1	none (no result: NPSR antag)
Cc1ccc(-c2nnc(SCC#N)n2N)cc1	none
O=C(Nc1cccc(-c2cc3ccccc3oc2=O)c1)c1ccc(Br)o1	ClpP mod 35µM
CCOC(=O)N1CCN(C(=O)COc2ccc3c(c2)C(=O)CC2(CCN(C(C)=O)CC2)O3)CC1	ClpP mod 16µM
COC(=O)c1[nH]c2cc(OC)c(OC)cc2c1/C=N/Nc1ccccc1	IL-2 act 532 (no result: NPSR antag, PKM2 activator)
COc1ccc(CCC(=O)NCCc2csc(-c3ccc(F)cc3)n2)cc1	none (no result: IL-2 act, NPSR antag, PKM2 activator)
Cc1cccc(NC(=O)CS(=O)(=O)c2c[nH]c3ccccc23)c1C	PKM2 activator 25µM
c1ccc(-c2nnc(-c3ccccn3)nc2NC2CCCCC2)cc1	NPSR antag 10µM
Cc1ccc(O)c(Nc2ncnc3ccccc23)c1	none (no result: NPSR antag, ClpP mod)
COc1cc(-c2nc(Cn3nnc(C(=O)Nc4ccccc4)c3C)c(C)o2)cc(OC)c1OC	ClpP mod 28.2µM (no result: IL-2 act, NPSR antag, PKM2 activator)
O=C(Nc1ccc(Cn2cccn2)cc1)c1ccc(COc2ccccc2Br)cc1	ClpP mod inconclusive
CN(c1ccc(C(=O)NCCc2ccccc2)cc1)S(C)(=O)=O	none
O=C(CCCCCN1C(=O)c2ccccc2C1=O)NCc1ccco1	ClpP mod 18µM
Cc1cccc(NC(=O)c2nc[nH]c2C(=O)NCCCCCCNC(=O)c2[nH]cnc2C(=O)Nc2cccc(C)c2)c1	none (no result: NPSR antag, PKM2 activator)
O=c1[nH]c2cc3c(cc2cc1CN(CCc1ccccc1)Cc1nnnn1CC1CCCO1)OCO3 (stereo unspecified)	ClpP mod 25µM
CN(C)c1oc(-c2ccc(COc3ccccc3)o2)nc1C#N	ClpP mod 32µM (no result: IL-2 act, NPSR antag, PKM2 activator)
Cc1cc(C)n(-c2nc(NCC(C)O)c3c4c(sc3n2)CCCC4)n1 (stereo unspecified)	ClpP mod 31.6µM
CCN(CC)S(=O)(=O)c1ccc(NC(=O)CCc2c(C)nc3cc(-c4ccc(Cl)cc4)nn3c2C)cc1	ClpP mod 16µM (no result: IL-2 act, NPSR antag, PKM2 activator)
O=[N+]([O-])c1cc(S(=O)(=O)Oc2ccccc2)ccc1Cl	ClpP mod 35µM (no result: NPSR antag, PKM2 activator)
COc1ccccc1CNC(=O)c1cnc2ccccn2c1=O	none
CCOc1ccc(NC(=O)N(C(C)C)C2CCN(C(C)=O)CC2)cc1	none (no result: IL-2 act, NPSR antag, PKM2 activator)
CC(C)Oc1c(Cl)cc(CNC(C)(C)CO)cc1Cl	none
Cc1ccc(-c2nc3cnccn3c2Nc2ccc3c(c2)OCO3)o1	PKM2 activator 10µM
CC1(N=Cc2cc(Cl)ccc2O)COP(=O)(Nc2ccccc2)OC1 (stereo unspecified)	none (no result: NPSR antag, PKM2 activator)
COc1cc(C(=O)NCc2cc(C)nc3ccccc23)cc(OC)c1OC	none
Cc1nc2c(C(=O)N3CCOCC3)cnn2c(C)c1Cc1ccc(Cl)cc1	ClpP mod 28µM
COc1ccc(Cc2nn[nH]n2)cc1	none
O=c1c2c3nc4ccccc4nc3n(-c3ccc4c(c3)OCCO4)c2ncn1CC1CCCO1 (stereo unspecified)	none (no result: IL-2 act, ClpP mod)
Cc1ccc(S(=O)(=O)N2CCN(C(=O)CCN3C(=O)c4ccccc4C3=O)CC2)cc1C	PKM2 activator 5.6µM
CC(c1ccncn1)N(C)Cc1nc(Cc2ccccc2F)no1 (stereo unspecified)	none
CC(=O)C1=C(c2ccc(C)cc2)N(C(C)=O)n2c(nnc2C2CCCCC2)S1	none (no result: IL-2 act, NPSR antag, PKM2 activator)
CCNC(=O)NC(=O)C(C)OC(=O)c1oc2ccc(OC)cc2c1C (stereo unspecified)	ClpP mod 32µM
CCC(=O)Nc1ccc(S(=O)(=O)NCc2cccn2Cc2cccc(C)c2)cc1	none (no result: IL-2 act, NPSR antag, PKM2 activator)
